Bioassay records: PubChem BioAssay, The Scripps Research Institute Molecular Screening Center
In the library only some 4.1% were active in any assay of this set; here they are far more common.
MBD2 inh = blocks human MBD2 binding to methylated DNA. Q9UBB5. TR-FRET, MBD2 binding to methylated oligonucleotide. inhibition, % at 4.4 µM. hit rate 0.31% among 370,000. AID 686964; in the data active = inhibition above about 13%
rCAG RNA binder = molecules binding r(CAG) RNA repeats. hit rate 1.3% among 370,000. inhibition, % at 3 µM. r(CAG) RNA repeat, TO-PRO-1 dye displacement fluorescence;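 active = inhibition above the plate cutoff, the mean of all test compounds on that plate plus 3 SD, cut at about 35% in these data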;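 also: 0% = DMSO alone and 100% = 100 µM mitoxantrone as full dye displacement; higher means more dye released from RNA so lower well fluorescence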
ABHD5-PLIN5 inh = blocks binding of human ABHD5 to perilipin-5; Split G. princeps luciferase complementation, luminescence, 4 h; inhibition, % at 4 µM; hit rate 0.78% among 360,000; AID 602281;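 active = inhibition above the mean inhibition across every tested compound plus 3 SD, cut at about 22% in these data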;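 also: 0% = DMSO only wells and the 100% control is not disclosed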
UHRF1 binding = blocks human UHRF1 binding to methylated DNA | Q96T88 | UHRF1 binding to methylated oligo, TR-FRET | inhibition, % at 4.4 µM | hit rate 0.75% among 370,000 | AID 687016; in the data active = inhibition above about 21%;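 also: UHRF1 SRA domain binding a hemimethylated CpG hairpin DNA probe; 0% = median of test compound wells and 100% = reference inhibitor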
LEDGF integ inh = blocks HIV-1 LEDGF/p75-dependent DNA integration; TR-FRET IN-LEDGF/p75 DNA integration, Eu/Cy5; inhibition, % at 3.7 µM; hit rate 0.64% among 370,000; AID 743269;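 active = inhibition above the screen-wide mean plus 3 SD, cut at about 13% in these data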;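 also: signal is the Cy5 over europium emission ratio at 671 and 618 nm; 0% = plate median of compound wells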
PRMT1 inh = inhibitors of human PRMT1 | inhibition, % at 2.79 µM | hit rate 1.3% among 370,000 | Q99873 | recombinant PRMT1, activity-based probe fluorescence polarization;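 active = inhibition above about 21% made by adding two undisclosed values, limit read from the data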
Target sequence (Q99873 whole entry, looked up): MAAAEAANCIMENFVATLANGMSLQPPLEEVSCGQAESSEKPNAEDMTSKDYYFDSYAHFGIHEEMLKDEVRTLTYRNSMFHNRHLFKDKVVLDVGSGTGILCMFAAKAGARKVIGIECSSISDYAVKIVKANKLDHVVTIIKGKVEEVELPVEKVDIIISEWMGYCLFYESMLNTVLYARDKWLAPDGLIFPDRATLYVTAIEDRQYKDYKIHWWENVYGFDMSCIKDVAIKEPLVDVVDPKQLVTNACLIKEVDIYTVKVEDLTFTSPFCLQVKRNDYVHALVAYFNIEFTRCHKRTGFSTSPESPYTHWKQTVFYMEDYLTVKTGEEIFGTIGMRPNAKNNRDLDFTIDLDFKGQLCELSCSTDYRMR
rCAG binder conf = r(CAG) RNA repeat binding, confirmation; shares compounds with rCAG RNA binder; TO-PRO-1 dye displacement fluorescence; inhibition, % at 3 µM; hit rate 70% among 4,300;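 active = inhibition above a per-plate cutoff, the mean inhibition of sample wells plus 3 SD, cut at about 35% in these data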;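 also: loss of TO-PRO-1 fluorescence as compound displaces dye from 1x1 AA loop RNA; 0% = DMSO only wells and 100% = 100 µM mitoxantrone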
DNA CAG counter = disrupts DNA CAG TO-PRO-1 complex, flagging rCAG hits. shares compounds with rCAG RNA binder. hit rate 94% among 4,300. inhibition, % at 3 µM. d(CAG) DNA oligo TO-PRO-1 dye displacement, fluorescence;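 active = inhibition above its plate's cutoff, the mean test-well inhibition plus 3 SD, cut at about 4.8% in these data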;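 also: 0% = DNA dye mix with DMSO and 100% = 100 µM mitoxantrone; hits displace the dye from DNA and so lower well fluorescence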
An asterisk follows results filed as active.

Screening CCc1ccc(S(=O)(=O)/N=C2\C=C(NS(=O)(=O)c3ccccc3)C(=O)c3ccccc32)cc1 returned MBD2 inh -13.3, rCAG RNA binder 58.8*, ABHD5-PLIN5 inh -6.4, UHRF1 binding -1.9, LEDGF integ inh 11.0, PRMT1 inh 5.6, rCAG binder conf 88.9* and DNA CAG counter 66.5*.
For COc1cccc2cc(-c3nc(-c4cccs4)cs3)c(=O)oc12 the results were MBD2 inh 0.0, rCAG RNA binder 18.9, ABHD5-PLIN5 inh 4.4, UHRF1 binding 0.0, LEDGF integ inh 3.5 and PRMT1 inh 10.8.
For CC(=O)c1ccc(NC(=O)CSC2=NS(=O)(=O)c3cc(Cl)ccc3N2)cc1 the results were MBD2 inh -2.4, rCAG RNA binder 60.7*, ABHD5-PLIN5 inh 1.5, UHRF1 binding 0.2, LEDGF integ inh 1.8, PRMT1 inh -2.0, rCAG binder conf 43.5* and DNA CAG counter 13.6*.
For N#CC(C(=S)Nc1ccccc1)c1nc2ccccc2[nH]1 (configuration not stated) the results were MBD2 inh 2.0, rCAG RNA binder 65.1*, ABHD5-PLIN5 inh -14.4, UHRF1 binding -5.0, LEDGF integ inh -2.3, PRMT1 inh 4.5, rCAG binder conf 45.6* and DNA CAG counter 15.7*.
CC(C)c1ccc(NC(=O)Nc2nc(C(N)C3CCCCC3)cs2)cc1 (configuration not stated) was read as MBD2 inh 0.0, rCAG RNA binder 34.6*, ABHD5-PLIN5 inh -11.3, UHRF1 binding 1.5, LEDGF integ inh 6.9, PRMT1 inh -0.6, rCAG binder conf 20.8 and DNA CAG counter 5.5*.
Screening COC(=O)c1sc(-c2ccc(C(C)(C)C)cc2)cc1NC(=O)CSCC(=O)O returned MBD2 inh 4.1, rCAG RNA binder 62.3*, ABHD5-PLIN5 inh 7.0, UHRF1 binding 3.0, LEDGF integ inh -3.9, PRMT1 inh 3.0, rCAG binder conf 68.1* and DNA CAG counter 25.4*.
CC1=C(C(=O)OCc2ccccc2)C(c2ccccc2OS(=O)(=O)c2ccc(C)cc2)NC(=O)N1CCCC(=O)O (configuration not stated) was read as MBD2 inh 0.1, rCAG RNA binder 34.9*, UHRF1 binding -0.1, LEDGF integ inh 2.5, PRMT1 inh -0.9, rCAG binder conf 62.2* and DNA CAG counter 20.8*.
Screening Cc1ccc(/C=C(\CCC(=O)O)c2nc3ccccc3s2)cc1[N+](=O)[O-] returned MBD2 inh 7.2, rCAG RNA binder 49.0*, ABHD5-PLIN5 inh -11.5, UHRF1 binding 6.4, LEDGF integ inh 6.2, PRMT1 inh 3.6, rCAG binder conf 65.5* and DNA CAG counter 24.8*.
O=C(CSc1nc(O)c(Cc2ccccc2)c(=O)[nH]1)Nc1nnc(SCc2ccccc2)s1 was read as MBD2 inh -5.7, rCAG RNA binder 52.8*, ABHD5-PLIN5 inh 1.5, UHRF1 binding 0.1, LEDGF integ inh -8.3, PRMT1 inh 2.2, rCAG binder conf 28.4 and DNA CAG counter 7.5*.
`COc1nccnc1NS(=O)(=O)c1ccc(N=Cc2c(C)[nH]n(-c3ccccc3)c2=O)cc1` gave MBD2 inh -0.3, rCAG RNA binder 9.7, ABHD5-PLIN5 inh -7.2, UHRF1 binding -5.3, LEDGF integ inh -4.9 and PRMT1 inh 4.6.
Screening CCN(CC)S(=O)(=O)c1cccc(C(=O)N/N=C/c2cccc(O)c2O)c1 returned MBD2 inh -1.1, rCAG RNA binder 37.4*, ABHD5-PLIN5 inh 4.2, UHRF1 binding -2.3, LEDGF integ inh -11.5, PRMT1 inh 10.0, rCAG binder conf 33.0 and DNA CAG counter 13.0*.
Screening O=C(O)CCCN1C(=O)/C(=C\C(Cl)=C\c2ccccc2)SC1=S returned MBD2 inh 3.1, rCAG RNA binder 11.9, ABHD5-PLIN5 inh -8.6, UHRF1 binding -1.9, LEDGF integ inh 1.9 and PRMT1 inh 3.0.
CC(C1=CCCCC1)c1cnn(C)c1 (configuration not stated) was read as MBD2 inh -6.6, rCAG RNA binder 1.0, UHRF1 binding 0.8, LEDGF integ inh 8.7 and PRMT1 inh -5.6.
`Cc1cc(C)nc(NC(=S)NC(=O)c2ccccc2F)n1` gave MBD2 inh 0.2, rCAG RNA binder 0.6, ABHD5-PLIN5 inh 0.4, UHRF1 binding 2.4, LEDGF integ inh -4.0 and PRMT1 inh -2.1.
C=CCn1c(O)c(C2=c3ccccc3=NC2=O)sc1=Nc1ccc(O)cc1 was read as MBD2 inh -6.7, rCAG RNA binder 32.4, ABHD5-PLIN5 inh 0.9, UHRF1 binding -0.7, LEDGF integ inh 8.0 and PRMT1 inh -1.5.
O=C(O)c1ccccc1NS(=O)(=O)c1cccc(NS(=O)(=O)c2cc(Br)ccc2Br)c1 was read as MBD2 inh -0.8, rCAG RNA binder 68.9*, ABHD5-PLIN5 inh -3.6, UHRF1 binding -2.1, LEDGF integ inh 8.4, PRMT1 inh -2.8, rCAG binder conf 61.1* and DNA CAG counter 22.5*.
O=C(OC12CCCN(C1)/C(=C/c1ccc(Cl)cc1)C2)C1CCCC1 (configuration not stated) was read as MBD2 inh 1.9, rCAG RNA binder 3.4, UHRF1 binding -0.7, LEDGF integ inh -2.4 and PRMT1 inh -2.0.
Clc1ccccc1N1CCN(C2=Nc3ccccc3Sc3ccccc32)CC1 was read as MBD2 inh 0.2, rCAG RNA binder 7.9, UHRF1 binding 0.4, LEDGF integ inh -0.8 and PRMT1 inh 10.0.
`COc1cccc(C(=O)NCC2CCCN(C(=O)Cc3cccc(C)c3)C2)c1OC` (configuration not stated) gave MBD2 inh 0.9, rCAG RNA binder 0.7, ABHD5-PLIN5 inh -11.7, UHRF1 binding -1.3, LEDGF integ inh -0.8 and PRMT1 inh 0.7.
Screening O=[N+]([O-])c1ccc2nc(NS(=O)(=O)c3ccccc3[N+](=O)[O-])sc2c1 returned MBD2 inh 1.3, rCAG RNA binder 40.5*, ABHD5-PLIN5 inh 1.8, UHRF1 binding 0.1, LEDGF integ inh 0.6, PRMT1 inh -2.8, rCAG binder conf 39.4* and DNA CAG counter 12.1*.
For Cc1[nH]n(-c2ccccc2)c(=O)c1C=Nc1ccc(S(=O)(=O)Nc2nccs2)cc1 the results were MBD2 inh -1.4, rCAG RNA binder 43.3*, ABHD5-PLIN5 inh -11.6, UHRF1 binding -7.2, LEDGF integ inh -1.9, PRMT1 inh 3.7, rCAG binder conf 41.4* and DNA CAG counter 12.9*.
`C[C@H]1[C@@H](NCC2CCCCC2)CC[C@@]23CCCN2C(=O)CCC[C@@H]13` gave MBD2 inh 1.9, UHRF1 binding -1.8, LEDGF integ inh 3.1 and PRMT1 inh -3.4.
